From PubChem BioAssay (NCATS)
Records with an inconclusive call do not appear. Entries that show only a call come without a potency. The source made the active and inactive calls. The call rests on the fitted dose curve; in most records, active means well fitted inhibition curve with a large enough effect; inconclusive means small, poorly fitted or top-dose-only effect; inactive means flat fitted curve, though single readings scatter.

What was measured:
Assay in all cases: qHTS profiling for inhibitors of Plasmodium falciparum proliferation (AID 504749); further: nearly all actives have a fitted effect of over 60% in size
Details in all cases: P. falciparum in erythrocytes, SYBR Green DNA, 72 h; series mostly up to 28.7 µM
PC26 = system: PC26
In short: (§1)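 SYBR Green fluorescence (ex 485 nm, em 535 nm) reports parasite DNA after 72 h compound exposure of infected red cells at 0.3% parasitemia, 2.5% hematocrit; signal normalized to 0.29 uM artemisinin and vehicle wells.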

PC49 = system: PC49
In short: as §1

SC27B = system: SC27B
In short: as §1

TAB109 = system: TAB109
In short: as §1

TAB113 = system: TAB113
In short: as §1

TAB165 = system: TAB165
In short: as §1

W2 = system: W2
In short: as §1
Potency means the concentration at half of the fitted maximal effect.

| SMILES | Potency (PC26) | Potency (PC49) | Potency (SC27B) | Potency (TAB109) | Potency (TAB113) | Potency (TAB165) | Potency (W2) |
| --- | --- | --- | --- | --- | --- | --- | --- |
| CCNC(C)Cc1cccc(C(F)(F)F)c1 (stereo not drawn) | inactive | inactive | inactive | inactive | inactive | inactive | – |
| O=C(O)C(Cl)(Cl)Cl | inactive | inactive | inactive | inactive | inactive | inactive | inactive |
| O=C1CN=C(c2ccccc2)c2cc(Cl)ccc2N1CC1CC1 | inactive | inactive | inactive | inactive | inactive | inactive | – |
| O[C@H]1[C@H]2[C@H](O)CCCN2C[C@H]1O | inactive | inactive | inactive | inactive | inactive | inactive | inactive |
| CCC1(CC)C(=O)NC(=O)N(C)C1=O | inactive | inactive | inactive | inactive | inactive | inactive | – |
| O=C1CC[C@@]2(O)C3Cc4ccc(O)c5c4C2(CCN3CC2CC2)[C@H]1O5 (stereo partly drawn) | inactive | inactive | inactive | inactive | inactive | inactive | – |
| CCCCCCCCOC(=O)c1ccccc1C(=O)OCCCCCCCC | inactive | inactive | inactive | inactive | inactive | inactive | inactive |
| COCC(C)N(C(=O)CCl)c1c(C)csc1C (stereo not drawn) | inactive | inactive | inactive | inactive | inactive | inactive | inactive |
| Clc1ccccc1Cl | inactive | inactive | inactive | inactive | inactive | inactive | inactive |
| CNC(=O)OCC[N+](C)(C)C | inactive | inactive | inactive | inactive | inactive | inactive | inactive |
| ClC1C(Cl)C(Cl)C(Cl)C(Cl)C1Cl (stereo not drawn) | inactive | inactive | inactive | inactive | inactive | inactive | inactive |
| CCOC(=O)c1ccccc1C(=O)OCC | inactive | inactive | inactive | inactive | inactive | inactive | inactive |
| O=c1[nH]cc(N(CCCl)CCCl)c(=O)[nH]1 | inactive | inactive | inactive | inactive | inactive | inactive | inactive |
| CCC1(c2ccccc2)C(=O)NC(=O)NC1=O | inactive | inactive | inactive | inactive | inactive | inactive | inactive |
| CCON=O | inactive | inactive | inactive | inactive | inactive | inactive | inactive |
| O=[N+]([O-])C(Br)(CO)CO | inactive | inactive | inactive | inactive | inactive | inactive | – |
| Clc1ccc(Cl)cc1 | inactive | inactive | inactive | inactive | inactive | inactive | inactive |
| C=CCN1CCC23c4c5ccc(O)c4O[C@H]2C(=O)CC[C@@]3(O)C1C5 (stereo partly drawn) | inactive | inactive | inactive | inactive | inactive | inactive | inactive |
| O=CC=O | inactive | inactive | inactive | inactive | inactive | inactive | inactive |
| C[N+]1(C)CCCCC1COC(=O)C(O)(c1ccccc1)c1ccccc1 (stereo not drawn) | inactive | inactive | inactive | inactive | inactive | inactive | – |
| O=[N+]([O-])c1ccc(F)c([N+](=O)[O-])c1 | inactive | inactive | inactive | inactive | inactive | inactive | inactive |
| CC(N)Cc1ccc(O)cc1 (stereo not drawn) | inactive | inactive | inactive | inactive | inactive | inactive | inactive |
| CC(C)CCON=O | inactive | inactive | inactive | inactive | inactive | inactive | inactive |
| CCC(N)Cc1c[nH]c2ccccc12 (stereo not drawn) | inactive | inactive | inactive | inactive | inactive | inactive | inactive |
| O=S(=O)(O)c1cc(O)ccc1O | inactive | inactive | inactive | inactive | inactive | inactive | inactive |
| CCC1(C)CC(=O)NC(=O)C1 | inactive | inactive | inactive | inactive | inactive | inactive | inactive |
| CN1C2CCC1CC(OC(c1ccccc1)c1ccc(Cl)cc1)C2 (stereo not drawn) | 7.57 µM (active) | 5.01 µM (active) | 11.2 µM (active) | 7.08 µM (active) | 7.94 µM (active) | 5.01 µM (active) | 2.39 µM (active) |
| COc1ccc2c3c1O[C@H]1C(=O)CC[C@H]4[C@@H](C2)N(C)CC[C@]314 | inactive | inactive | inactive | inactive | inactive | inactive | – |
| CNC1(c2ccccc2Cl)CCCCC1=O (stereo not drawn) | inactive | inactive | inactive | inactive | inactive | inactive | 4.78 µM (active) |
| CC[N+](C)(CC)CCOC(=O)C(O)(c1ccccc1)c1ccccc1 | inactive | inactive | inactive | inactive | inactive | inactive | inactive |
